Laboratory results taken from PubChem BioAssay (Tox21).
Several values for one entry are separate records, joined by “and”; a condition that tells them apart may be missing. Equal entries are not always repeated. Records with an inconclusive call do not appear. A call without a number means that no potency is given here. More than one record can exist for a structure, and the calls need not agree. Activity calls are given as the source filed them. Unless noted, calls follow the shape of the dose curve; as a rule, active = well fitted curve in the direction sought with a large enough effect in the repeat runs; inconclusive = weak or mixed curves; inactive = no such curve, though single readings can be large; an effect the other way counts as inactive or inconclusive.

Experiments:
[1] = qHTS assay to identify small molecule agonists of the hypoxia (HIF-1) signaling pathway (AID 1224846; active = well fitted activation curve with a large enough effect in the signal ratio in the repeat runs, not every such curve was filed as active; the % refers to the signal ratio)
Method in brief: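 Beta-lactamase FRET read-out (CCF4-AM substrate) from ME-180 cells carrying an HRE-driven bla reporter, after 17 hrs compound exposure at 37C/5% CO2. Cells were seeded at 2,000 per well in 0.5% dialyzed FBS medium and preincubated 5 hrs.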

[2] = qHTS assay to identify small molecule agonists of H2AX - cell viability counter screen (AID 1224847; calls by dose curve; also: nearly all actives have a fitted effect of over 30% in size; also: potency is read from the fitted curve at half-maximal effect)
Method in brief: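 Read-out: CellTiter-Glo luminescence, 30 min RT. Cells: wild-type CHO-K1, 1000/well, 10% FBS, plated overnight at 37C. Treatment: 15 concentrations, 3 hr, 37C, 0.76% DMSO.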

[3] = qHTS RealTime-Glo MT Cell Viability Assay in HepG2 cells - 24 hour (AID 1224867); also: nearly all actives have a fitted effect of over 50% in size
Method in brief: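 HepG2 suspension premixed with RealTime-Glo reagents is plated at 600 cells per well and left 5 h at 37 C/5% CO2. Compounds in DMSO then go in, and bioluminescence reflecting viable cell number is recorded over 40 h.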

[4] = qHTS RealTime-Glo MT Cell Viability Assay in HEK293 cells - 32 hour (AID 1224868); also: nearly all actives have a fitted effect of over 50% in size; also: potency is read from the fitted curve at half-maximal effect
Method in brief: (§1)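 Reads taken at 0, 8, 16, 24, 32 and 40 h from the same wells. HEK293 cells (600/well) carried RealTime-Glo reagents from seeding, with compound added after a 5 h settle at 37 C.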

[5] = A CellTox Green Cytotoxicity Assay to monitor cytotoxicity in HEK293 cells - 0 hour (AID 1224869); also: nearly all actives have a fitted effect of over 50% in size; also: potency is read from the fitted curve at half-maximal effect
Method in brief: (§2)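 Read-out: fluorescence of a cell-impermeant cyanine dye staining DNA of dead cells, proportional to cytotoxicity. HEK293, 600 cells/well with reagent, compound (23 nL DMSO) added after 5 h; reads at 0, 8, 16, 24, 32, 40 h.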

[6] = qHTS RealTime-Glo MT Cell Viability Assay in HepG2 cells - 40 hour (AID 1224870); also: nearly all actives have a fitted effect of over 50% in size; also: potency is read from the fitted curve at half-maximal effect
Method in brief: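 Real-time viability: cells seeded at 600 per well together with NanoLuc and cell-permeant prosubstrate, compounds added after 5 h incubation. Luminescence tracked at 0, 8, 16, 24, 32 and 40 h of exposure.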

[7] = A CellTox Green Cytotoxicity Assay to monitor cytotoxicity in HEK293 cells - 40 hour (AID 1224871); also: nearly all actives have a fitted effect of over 45% in size; also: potency is read from the fitted curve at half-maximal effect
Method in brief: as §2

[8] = qHTS RealTime-Glo MT Cell Viability Assay in HEK293 cells - 16 hour (AID 1224872); also: nearly all actives have a fitted effect of over 50% in size; also: potency is read from the fitted curve at half-maximal effect
Method in brief: as §1

[9] = qHTS assay to identify small molecule antagonists of the estrogen related receptor (ERR) signaling pathway from Tox21 library (AID 1224848); also: nearly all actives have a fitted effect of over 50% in size
Method in brief: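 ERR cell line, 2,000 cells/well. 6 h settle, then compound (DMSO) added; 18 h at 37 C; ONE-Glo luminescence after 30 min RT.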

[10] = qHTS assay to identify small molecule agonists of the estrogen related receptor (ERR) signaling pathway from Tox21 library (AID 1224849; calls by dose curve; also: nearly all actives have a fitted effect of over 15% in size); conditions: ERR reporter cell line, ONE-Glo luciferase, 18 h
Method in brief: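 Luminescence readout (ONE-Glo, 30 min RT) after 18 h compound exposure at 37 C of NTP-supplied ERR reporter cells; cells were plated 6 h before compound addition by pin tool.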

Structure (SMILES)	outcome [1]	Potency [2]	Potency [3]	Potency [4]	Potency [5]	Potency [6]	Potency [7]	Potency [8]	Potency [9]	activity change, positive = activation ([10]; at 42.5 µM (top of the series))	activity change, positive = activation ([10]; at 92.4 µM (top of the series))
O=[N+]([O-])O	inactive	inactive	inactive	inactive	inactive	inactive	inactive	inactive	–	–	–
COP(=O)(OC)OC=C(Cl)Cl	inactive	inactive	inactive	inactive	inactive	inactive	inactive	inactive	–	–	–
Nc1ccccc1	inactive	inactive	inactive	inactive	inactive	inactive	inactive	inactive	–	–	–
CCCn1cc[n+](C)c1	inactive	inactive	inactive	inactive	inactive	49.4 µM (active) and inactive	inactive	inactive	–	–	–
OCCOc1ccccc1	inactive	inactive	inactive	inactive	inactive	inactive	inactive	inactive	inactive	7.59% (inactive)	-33.2% (inactive) and 4.84% (inactive)
Nc1ccc(Cl)cc1	inactive	inactive	inactive	inactive	inactive	inactive	inactive	inactive	–	–	–
COc1ccccc1N	inactive	inactive	inactive	inactive	inactive	inactive	inactive	inactive	inactive	–	8.48% (inactive) and 0.539% (inactive) and 1.9% (inactive)
Nc1ccc(-c2ccc(N)cc2)cc1	inactive	inactive	inactive	inactive	inactive	inactive	inactive	inactive	–	–	–
O=[N+]([O-])c1ccccc1O	inactive	inactive	inactive	inactive	inactive	inactive	inactive	inactive	inactive	–	2.74% (inactive) and 26.9% (inactive) and 8.3% (inactive)
CCCCn1cc[n+](C)c1	inactive	inactive	inactive	inactive	inactive	inactive and 35.2 µM (active)	inactive	inactive	–	–	–
CCC(=O)C(CC(C)N(C)C)(c1ccccc1)c1ccccc1 (stereo unspecified)	inactive	inactive	inactive	24.4 µM (active)	inactive	inactive	inactive	inactive	–	–	–
O=c1nc(O)n(Cl)c(=O)n1Cl	inactive	inactive	inactive	inactive	inactive	inactive	inactive	inactive	inactive	–	9.16% (inactive) and 1.98% (inactive) and 3.37% (inactive)
CCCC[n+]1ccccc1C	inactive	inactive	inactive	inactive	inactive	inactive	inactive	inactive	–	–	–
CCCC[N+]1(C)CCCC1	inactive	inactive	inactive	inactive	inactive	inactive and 43.9 µM (active)	inactive	inactive	–	–	–
Cc1cc(Cl)ccc1N	inactive	inactive	inactive	inactive	inactive and 38.9 µM (active)	inactive	inactive and 38.9 µM (active)	inactive	–	–	–
CCCCCCCCn1cc[n+](C)c1	inactive	56.3 µM (active) and 80 µM (active) and 90.5 µM (active)	inactive	3.86 µM (active) and 3.12 µM (active) and 3.93 µM (active)	inactive	inactive	19.4 µM (active) and 49.5 µM (active)	–	–	–	–
O=C(O)C(Cl)Cl	inactive	inactive	inactive	inactive	inactive	inactive	inactive	inactive	–	–	–
CCOP(=S)(OCC)Oc1ccc2c(C)c(Cl)c(=O)oc2c1	inactive	inactive	inactive	12.4 µM (active) and 43.6 µM (active) and inactive	inactive	inactive	inactive	14 µM (active) and 43.6 µM (active) and inactive	inactive	25.6% (active)	-10.9% (inactive) and -28.3% (inactive)
Cc1cc(Cl)ccc1OCC(=O)O	inactive	inactive	inactive	inactive	inactive	inactive	inactive	inactive	–	–	–
COCC(=O)N(c1c(C)cccc1C)C(C)C(=O)OC (stereo unspecified)	inactive	inactive	inactive	inactive	inactive	inactive	inactive	inactive	inactive	5.38% (inactive)	1.31% (inactive) and 1.04% (inactive)
CCNc1nc(Cl)nc(NCC)n1	inactive	inactive	inactive	inactive	inactive	inactive	inactive	inactive	inactive	-12% (inactive)	-3.33% (inactive) and -18.8% (inactive)
CCC[N+]1(C)CCCC1	inactive	inactive	inactive	inactive	inactive	inactive and 34.9 µM (active)	inactive	inactive	–	–	–
O=C(O)c1ccccc1O	inactive	inactive	inactive	inactive	inactive	inactive	inactive	inactive	–	–	–
O=C(O)c1nc(Cl)ccc1Cl	inactive	inactive	inactive	inactive	inactive	inactive	inactive	inactive	–	–	–
CC[n+]1ccccc1	inactive	inactive and 1.26 µM (active)	inactive	inactive and 38.6 µM (active)	inactive	inactive and 34.8 µM (active)	inactive	inactive	–	–	–
CCCC[n+]1ccc(C)cc1	inactive	inactive and 89.3 µM (active)	inactive	inactive	inactive	inactive	inactive and 21.8 µM (active)	34.5 µM (active) and inactive	–	–	–
O=S(=O)(O)O	inactive	inactive	inactive	inactive	inactive	inactive	inactive	inactive	–	–	–
CC[N+]1(C)CCCC1	inactive	inactive	inactive	inactive and 21.9 µM (active)	inactive	inactive	inactive	inactive	–	–	–
O=c1[nH]c(=O)n(Cl)c(=O)n1Cl	inactive	inactive	inactive	inactive	inactive	inactive	inactive	inactive	inactive	–	2.32% (inactive) and 2.59% (inactive) and 1.02% (inactive)
O=C(O)CCl	inactive	inactive	inactive	inactive	inactive	inactive	inactive	inactive	inactive	–	5.04% (inactive) and -0.191% (inactive) and -5.49% (inactive)
